In PubChem BioAssay (NCI) one finds growth data, which are given here for twelve molecules.

About 83,000 compounds went through this panel and 20% of them were active in at least one assay; those are over-represented in the sample as a whole.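 In brief: 96-well plates, 48 h treatment, single concentration, percent growth endpoint.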 A number with no mark means an inactive call. Calls of active or inactive are those of the source. Rule for the calls: active = growth percent below 10; inactive = the rest.

For one experiment, the system named is SK-OV-3 ovarian. The experiment in a line: NCI-60 one-dose screen, 48 h (100 = growth as untreated, 0 = no growth, -100 = all killed). To be noted: 10 µM.
Consider `CCCS(=O)(=O)c1oc(-c2ccc(F)cc2)nc1S(=O)(=O)c1ccc(F)cc1`, for which the growth is 83.3%. The same measure, in the same setting: the value for `CC(C)CCSc1nc(NC2CC2)c(C#N)c(-c2ccc(C(C)C)cc2)n1` was 96.5%. Still for that read-out and setting: the value for `Cc1ccc(-c2nc3ccc(C(=O)N=Nc4c(O)[nH]c5ccc([N+](=O)[O-])cc45)cc3[nH]2)cc1` was 78.9%.

A further experiment concerns IGROV1 ovarian. Described as above. To be noted: 10 µM.
Regarding `CN1CCN(c2ccc(Nc3nc(N4CCN(S(=O)(=O)c5ccc(F)cc5)CC4)c4sccc4n3)cc2)CC1`, the growth was -86.4% (active).

Consider `CCCCCc1ccc(S(=O)(=O)Nc2cc(-c3csc(N(C)C(C)=O)n3)ccc2N2CCN(C)CC2)cc1`, for which the growth is 48%. The same measure, in the same setting: then `CN1CCN(c2ccc(Nc3nc(NCCCNC(=O)C4CCCCC4)c4sccc4n3)cc2)CC1`, with 76.9%; and `N[C@@H](CSSC[C@H](N)C(=O)Nc1ccc(OCC2CCCC2)cc1)C(=O)Nc1ccc(OCC2CCCC2)cc1`, with -92.1% (active); and `COc1ccc2nc(Cl)c(-c3cc(-c4ccccc4)nc(=O)[nH]3)cc2c1`, with 78.2%. Still for that read-out and setting: the value for `O=C(Nc1ccc(OCc2ccccc2)cc1)Nc1ccc(Cl)c(C(F)(F)F)c1` was 19%; that for `COc1ccc2[nH]c(O)c(N=NC(=O)COc3ccc(NC(=O)Nc4ccc(Cl)cc4)cc3)c2c1` was 68.8%; that for `Cc1cc2c(c(O)c1Br)-c1ncoc1C(=O)[C@]1(C)CC[C@H](C(C)C)[C@H]21` was 52.2%. Regarding `CCN1CCN(c2ccc(NC(=O)Nc3ccc4c(c3F)CCN4c3ccnc(C(=O)NC)c3)cc2C(F)(F)F)CC1`, the growth is 113%.
